High-throughput results from PubChem BioAssay.
A selection: hits, their analogues and other compounds. The true share with any hit is near 6%.
D3 antag: blocks the human D3 dopamine receptor | P35462 | D3R cells, DiscoveRx beta-arrestin luminescence, antagonist mode; stronger effect = lower value | max response, negative = inhibition, % | 360,000 tested, 2.5% active | AID 652054; in the data active = max response below about -50%; inconclusive = no clear call, values can overlap the other calls
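Cells expressing the human receptor were seeded at 1500 cells/well, incubated overnight at 37 degrees C in 5% CO2, then exposed to library compounds with dopamine controls for 90 minutes at 37 degrees C before luminescent detection.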
D1 PAM: human D1 dopamine receptor positive modulation; P21728; HEK293 TREx D1 cells, calcium flux, dopamine EC20 potentiation; 360,000 tested, 0.036% active; potentiation, % at 10 µM; in the data active = potentiation above about 30%
Target sequence (P21728 whole entry, looked up): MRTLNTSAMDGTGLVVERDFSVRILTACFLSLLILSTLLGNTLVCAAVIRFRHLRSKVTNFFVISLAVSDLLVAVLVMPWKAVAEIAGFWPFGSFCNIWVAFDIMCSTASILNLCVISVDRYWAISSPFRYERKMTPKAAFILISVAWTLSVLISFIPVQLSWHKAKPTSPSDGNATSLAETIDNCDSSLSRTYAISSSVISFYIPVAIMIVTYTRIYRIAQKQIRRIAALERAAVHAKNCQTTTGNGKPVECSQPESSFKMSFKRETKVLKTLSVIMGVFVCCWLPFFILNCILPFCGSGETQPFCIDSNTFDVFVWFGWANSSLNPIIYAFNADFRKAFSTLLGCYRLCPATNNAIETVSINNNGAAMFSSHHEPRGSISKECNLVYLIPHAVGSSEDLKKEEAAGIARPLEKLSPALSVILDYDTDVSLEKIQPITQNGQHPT
D1 antag: antagonists of human D1 dopamine receptor; 360,000 tested, 3.2% active; HEK293 TREx D1 cells, calcium flux, dopamine EC80; stronger effect = lower value; P21728; activity change, negative = inhibition, % at 10 µM; AID 504652; in the data active = activity change below about -30%
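Tetracycline-induced HEK293 T-REx cells with force-coupled D1 receptor were loaded with a no-wash calcium dye. Compound was added after a 10 s baseline and read kinetically for 180 s; EC80 dopamine was then added and calcium flux followed another 180 s.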
D1 ag: activates the human D1 dopamine receptor | P21728 | HEK293 T-REx D1 cells, calcium flux, agonist mode | activation, % at 2 µM | 360,000 tested, 1% active | AID 504660; in the data active = activation above about 30%
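Tetracycline-induced HEK293 TREx D1 cells, force-coupled to calcium signalling, were dye-loaded with a no-wash calcium kit. Compound was pin-added after a 10 s baseline. Fluorescence was read kinetically at 1 cycle/s for 180 s, with calcium rises flagged as agonism.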
DRD3 agonist: activates the human D3 dopamine receptor. P35462. D3R DiscoveRx beta-arrestin cells, luminescence, 90 min. max activation, %. 410,000 tested, 0.58% active. AID 652048; in the data active = max activation above about 30%
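Agonist-mode cell screen: cells plated at 1500/well and incubated overnight at 37 °C, then exposed to library compounds for 90 min at 37 °C. Detection reagent was added for 30–60 min at room temperature, and luminescence was read.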
Of the large screens only hits and unclear results are named; the others gave an inactive call; ! = not active in a repeat.

CCc1ccc2nc(N(CCN(CC)CC)C(=O)c3ccco3)sc2c1	none (no result: D3 antag)
CCc1nn(CC(=O)NCCCN(CC)CC)c(=O)c2cc3occc3n12	none (no result: D3 antag)
CCOc1ccc(S(=O)(=O)N(C(C)=O)c2ccc3oc(C)c(C(=O)OC)c3c2)cc1	none (no result: D3 antag)
Nc1nonc1-n1nnc(C(=O)N/N=C/c2cccc(Cl)c2)c1-c1ccc2c(c1)OCO2	none
Cc1ccc(C(=O)Nc2ccon2)cc1S(=O)(=O)N1CCOCC1	DRD3 agonist 32
CCC(=O)Nc1ccccc1-c1nc2ccccc2n(CC(=O)c2ccc(Cl)cc2)c1=O	none (no result: D3 antag)
N#C[C@@H]1N(Cc2ccccc2)C(=O)[C@H]2CC3C=CC21O3 (some centres not stated)	D1 antag -32
CN1CCc2cccc3c2[C@@H]1Cc1ccc(O)c(O)c1-3	D1 antag -58.4, DRD3 agonist 44.1
Cc1c(N=Nc2ccc(O)cc2)c(=O)n(-c2ccccc2)n1C	none
CSc1nc(NCc2ccccc2)c2c3c(sc2n1)CN(C)CC3	D3 antag -76
Cc1[nH]c(=O)[nH]c(=O)c1S(=O)(=O)N1CCCC(C(=O)NCCc2ccc(Cl)cc2)C1 (configuration not stated)	D1 antag -35
COc1ccc2cc(C(=O)N3CCN(Cc4ccc5c(c4)OCO5)CC3)[nH]c2c1	D1 ag 32.7
Cc1cc(Br)cn2c(Cc3ccccc3)c(-c3cccc(Br)c3)nc12	D3 antag -50.7 (no result: D1 PAM, D1 antag, D1 ag)
CN(CC(=O)Nc1ccccc1Br)c1ncnc2sccc12	D1 antag -34.7
Cc1ccc(-c2nnc(Nc3ccccc3)c3ccccc23)cc1S(=O)(=O)NCC1CCCO1 (configuration not stated)	none
Cc1cc(C)c(C)c(OCCCCN2CCCCC2)c1	D3 antag -55
CCOc1cccc(/C=C/c2ccc3cccc(O)c3n2)c1O	D3 antag -56.0
CC[C@H](C)[C@@H](C(=O)NCCCCCCCCCCC(=O)N1CCN(C(=O)OC(C)(C)C)CC1)n1cc(CCCCCNC(=O)OC(C)(C)C)nn1	D1 antag -31
COc1cccc(CN2CC(C(=O)NCCSc3nnnn3C)CCC2=O)c1 (configuration not stated)	D1 antag -37
O=C(Cc1ccccc1)Nc1ccnn1C1CCN(Cc2ccc(CO)o2)CC1	none
CC(C)Cn1cc(C(=O)NCCCN2CCC(C)CC2)c2c3ccccc3n(C)c2c1=O	D3 antag -83 (no result: D1 PAM, D1 antag, D1 ag)
Cc1ccc2nc3c(cc2c1)c(C)nn3-c1ccccc1	none
COc1cn(-c2ccccc2)nc1C(=O)Nc1ccc(C)cc1	D1 ag 33.9
CCCCNC(=O)COC(=O)c1cc(F)c(F)cc1Cl	none
COc1ccc(Cn2c(SCc3ccc(C)cc3)nc3cc(OC)c(OC)cc3c2=N)cc1Cl	none
Cc1cc(C(=O)N2CCN(Cc3ccc4c(c3)OCO4)CC2)cs1	D3 antag -91.7
CCN(CC)CCOc1ccc(-c2nc3cc(Cl)ccc3s2)cc1	none (no result: D3 antag, D1 PAM, D1 antag, D1 ag)
Cc1ccc2c(Sc3ccc(Cl)cc3)c(C(=O)N3CCCCC3)[nH]c2c1	none (no result: D3 antag)
CC(=O)N1CCCc2cc(S(=O)(=O)N3CCC(C(=O)NCc4cccc(C)c4)CC3)ccc21	none (no result: D3 antag)
Cc1cccc(-n2ncc3c(Nc4ccc(F)cc4)ncnc32)c1	D1 antag -49.1
CO[C@@H]1[C@@H](O[C@@H]2O[C@H](C)[C@@H](O[C@H]3C[C@@](C)(O)[C@@H](O)[C@H](C)O3)[C@H](N(C)C)[C@H]2O)[C@@H](CC=O)C[C@@H](C)[C@@H](O[C@@H]2CC[C@H](N(C)C)[C@@H](C)O2)/C=C/C=C/C[C@@H](C)OC(=O)C[C@H]1OC(C)=O	none (no result: D3 antag, D1 PAM, D1 antag, D1 ag)
N#C/C(=C/c1ccc(Sc2nc3ccccc3[nH]2)o1)c1ccccc1F	D1 ag 39
OC(COC1CCCCC1)CN1CCN(c2ccccc2)CC1 (configuration not stated)	D3 antag -61
Cc1oc2c(C)c3oc(=O)c4c(c3cc2c1C)CCCC4	DRD3 agonist 31.8
O=C(NCCc1ccccc1)C(=O)NCC(c1ccc2c(c1)OCO2)N1CCOCC1 (configuration not stated)	none (no result: D3 antag)
COc1ccc(CN(C)CC2CCCN(CCc3ccc(F)cc3)C2)cc1OC (configuration not stated)	none
O=[N+]([O-])c1ccc(COc2cccc(CN3CCOCC3)c2)cc1	none (no result: D1 PAM, D1 antag, D1 ag)
Cc1cc(C(F)(F)F)c2c(C)nn(-c3ccccc3)c2n1	none (no result: D1 PAM, D1 antag, D1 ag)
COc1ccccc1N1CCN(CC(=O)c2ccc(F)cc2)CC1	none
COC(=O)Cn1cc(/C=N/NC(=O)c2ccc(C#N)cc2F)c2ccccc21	D1 antag -39
NC(=O)NOCc1ccc(Cl)cc1Cl	none
Cc1cc(=O)n(Cc2c(F)cccc2Cl)c2c1c(C)nn2-c1cccc(F)c1	none (no result: D3 antag)
COc1ccc2cc(S(=O)(=O)c3ccccc3F)c(=O)oc2c1	none (no result: D3 antag)
CC(=O)c1ccc(NC(=O)COc2ccccc2-c2nc(-c3ccc(C)cc3)no2)cc1	none (no result: D3 antag)
O=C(COC(=O)CC(c1ccccc1)c1ccccc1)NCc1ccc(Cl)cc1	D1 antag -34
Cc1cccc(N2CCN(S(=O)(=O)c3ccc4oc(=O)c5ncn(C)c5c4c3)CC2C)c1 (configuration not stated)	none (no result: D3 antag)
CCCn1c(N2CCOCC2)nc2c1c(=O)[nH]c(=O)n2C	none
COC(=O)c1ccccc1NC(=O)CN1CCN(C23CC4CC(CC(C4)C2)C3)CC1	D3 antag -76
Cc1ccc(-c2nnc(Nc3ccc(Cl)c(Cl)c3)c3ccccc23)cc1S(=O)(=O)NCCO	D1 antag -49.2 (no result: D3 antag)
CN1C(=O)C(N=Nc2ccccc2C(=O)O)N(C)C1=S (configuration not stated)	D1 ag 45.9
COCCCNC(=S)NNC(=O)c1ccc2c(c1)OCO2	none
CC(C)c1noc(-c2ccccc2OCC(=O)Nc2ccc([N+](=O)[O-])cc2)n1	none (no result: D3 antag)
COc1ccc(CNC(=O)c2cc3cc(S(=O)(=O)N4CCCCC4)ccc3n2C)c(OC)c1	none (no result: D3 antag)
CC(=O)c1c(C)[nH]c(C(=O)Nc2cccc3ccccc23)c1C	D1 antag -33
Cn1c(N)c(C(=O)COC(=O)/C=C/c2cccc(Br)c2)c(=O)n(C)c1=O	D1 antag -33
Cc1cc(N2CCN(c3ccccc3)CC2)nc(-c2ccccc2O)n1	none
O=C(Cn1nc(-c2ccccc2)ccc1=O)NCc1ccc2c(c1)OCO2	D1 PAM 33
COc1ccc(-c2cc(-c3cccs3)c(C#N)c(SCC(=O)NCc3ccccc3OC)n2)cc1	D1 antag -35.7
CCCCC(=O)Nc1nnc(SCc2cc(=O)n3cc(C)ccc3n2)s1	none (no result: D3 antag)
Cn1cccc1/C=C1\CCC/C(=C\c2cccn2C)C1=O	D1 antag -32.0, D1 ag 138.6
COc1cccc(/C=N/NC(=O)CSc2cccc3cccnc23)c1	none
